From the supplement of paper PMC4166925
± gives the standard deviation of the averaged measurements. Whole data set: some 33,000 sequences, median “E-score (dimensionless, -0.5 to 0.5)” near -0.049, cut for the highest 2% near 0.37. The full list was thinned out, with the highest values kept by preference.

What follows are sequences tested on T1, PmTbr T-box DNA-binding domain (GST fusion) (assay: PBM E-score of 8-mer (E-score (dimensionless, -0.5 to 0.5)); Tbr is Tbrain of the sea star Patiria miniata (Pm) or the sea urchin Strongylocentrotus purpuratus (Sp); higher = stronger binding preference). Conditions: the construct has about 5 more residues each side.
T1 sequence: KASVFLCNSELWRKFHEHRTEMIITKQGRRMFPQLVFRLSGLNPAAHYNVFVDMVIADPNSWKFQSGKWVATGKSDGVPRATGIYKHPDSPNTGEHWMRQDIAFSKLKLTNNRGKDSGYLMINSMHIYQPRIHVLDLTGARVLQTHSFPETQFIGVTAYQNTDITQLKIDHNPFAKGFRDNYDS
Method in brief: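 Using the Universal PBM Analysis Suite, every ungapped 8-mer received an enrichment E-score averaged over duplicate arrays. Probe intensities came from double-stranded Universal Agilent oligonucleotide arrays incubated with 200 nM GST-fused Tbr T-box DNA-binding domain in PBS (pH 7.5). That protein was expressed in BL21 E. coli at 20 °C and purified by glutathione affinity chromatography.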

Sequence	PBM E-score of 8-mer
CCACCACG	-0.00839 ± 0.13
AGGCCCCC	-0.332 ± 0.014
GGACTTGA	-0.145 ± 0.015
AGATGTTG	0.0167 ± 0.014
ACTTGGCA	0.239 ± 0.015
TGATCACA	0.20944 ± 9.2e-05
AAGGTGAC	0.426 ± 0.011
CGCGCATC	0.0691 ± 0.012
CCTTCGGA	-0.0659 ± 0.042
ACGCAGCT	0.109 ± 0.075
AGTCAAAG	-0.132 ± 0.081
AACACTCA	0.323 ± 0.0094
ATTAGGTC	-0.153 ± 0.013
AGTGTGAG	0.4585 ± 0.0031
ATGATAAC	0.0197 ± 0.036
ATTAGGGG	-0.208 ± 0.071
CCATTAAC	0.0966 ± 0.0036
GGTAACAC	0.43 ± 0.0044
CCTTCTCC	-0.0679 ± 0.015
AGCACCTA	0.435 ± 0.00088
CTATCACA	0.305 ± 0.009
AGGTGCTG	0.414 ± 0.019
GCGTGACA	0.365 ± 0.0062
CACCCCCC	0.165 ± 0.06
CTTGGAAA	-0.0932 ± 0.023

Sequence	PBM E-score of 8-mer
GCACCCGA	0.15 ± 0.0018
AAGCGAAT	-0.167 ± 0.0081
CCCCCAGA	-0.116 ± 0.043
CTATTATC	-0.101 ± 0.018
ACGGTGTA	0.16 ± 0.0067
ACGCGCGG	0.19 ± 0.031
GACATCTC	-0.14 ± 0.016
GCGCTCCC	-0.133 ± 0.028
AGACACAT	0.184 ± 0.0023
GCACCTGA	0.391 ± 0.024
CGATGTGA	0.228 ± 0.018
GCTGTGAC	0.208 ± 0.037
TGTTAACA	0.38 ± 0.0039
AGCAACAT	-0.000465 ± 0.079
AGCGTGAT	0.207 ± 0.025
GCTCCACA	-0.0189 ± 0.02
AGGTGACT	0.31 ± 0.015
CGGTGACA	0.333 ± 0.0054
AACACCAT	0.3887 ± 0.0029
ACCCATAT	0.0957 ± 0.013
AAGTGGGG	0.189 ± 0.07
CCCTCTGC	0.0209 ± 0.072
AAAAGTGC	0.2475 ± 0.00082
CTGACTCC	-0.143 ± 0.047
GCTGACAA	0.2795 ± 0.00061

Sequence	PBM E-score of 8-mer
CGCCGCAA	-0.0674 ± 0.0034
ATCACCGG	-0.319 ± 0.02
CCCCTAAG	-0.0688 ± 0.042
AGTTCGCG	0.221 ± 0.038
AAGCGCGA	0.375 ± 0.017
AAGGGTGG	0.1889 ± 0.001
GACCTCTA	-0.259 ± 0.07
GAACACCA	0.0994 ± 0.0056
GAATCATA	0.0757 ± 0.097
ACGAAGCT	-0.143 ± 0.014
ACACTTGA	0.369 ± 0.029
GCGTGAGA	0.368 ± 0.021
AAAAGTGA	0.197 ± 0.059
ACGTAATA	-0.234 ± 0.071
ACACATTC	0.387 ± 0.016
TGCTAACA	0.369 ± 0.041
CCAGTTCA	-0.052 ± 0.044
CCACACCC	0.395 ± 0.028
AGACCTTG	-0.174 ± 0.013
ACCTGTGA	0.4002 ± 0.002
AGGTGCGC	0.293 ± 0.023
ACTTCACG	0.262 ± 0.038
AAGGTGCG	0.45 ± 0.014
GGTTGACA	0.3518 ± 0.0019
GCTCGCCC	-0.213 ± 0.052

Sequence	PBM E-score of 8-mer
AACCTTAA	-0.209 ± 0.044
AAACCAAC	-0.0437 ± 0.062
CACCTAGA	0.324 ± 0.028
TCCTGCCA	0.183 ± 0.019
TAAGTGGA	-0.141 ± 0.0053
AAGTGACC	0.185 ± 0.041
GGGTGTAA	0.385 ± 0.013
CCAGAGCC	-0.17 ± 0.0096
GACAGGAA	0.08894 ± 0.00038
ATGGTGAG	0.223 ± 0.0051
GAACTGAA	-0.228 ± 0.021
CCACACCA	0.29 ± 0.033
CGAGGTGA	0.4396 ± 0.0012
ATCACAGC	0.211 ± 0.024
ACAGAGGC	0.0769 ± 0.02
GGTTCACA	0.372 ± 0.0038
CGCCTGAG	0.0681 ± 0.047
ATCGCGAT	0.38 ± 0.014
ACCTGTGC	0.0647 ± 0.0069
CACACTGA	0.2581 ± 0.00048
TCTGGAAA	-0.131 ± 0.019
ACACATCC	0.3871 ± 0.0015
AAACACCC	0.227 ± 0.027
CGTTGTTA	0.157 ± 0.043
ACGTCACA	0.258 ± 0.021

Sequence	PBM E-score of 8-mer
TCTTCACA	0.377 ± 0.015
CACCAGGG	0.0472 ± 0.096
TTGCTAAA	0.241 ± 0.078
CGTGTGCA	0.0443 ± 0.011
GCAGGTGA	0.4392 ± 0.002
AATATAAA	-0.136 ± 0.075
AGTATAAT	-0.0999 ± 0.092
ACGGTGAG	0.12 ± 0.014
ATTGTCGC	0.292 ± 0.024
AAGAGGTA	-0.158 ± 0.021
CACACCAC	0.406 ± 0.012
CTTAGCAC	0.4 ± 0.0047
AGATAAAT	-0.223 ± 0.057
AACCTGAC	0.111 ± 0.026
CAGTGTCG	0.289 ± 0.0095
GACCTTGA	-0.166 ± 0.025
ATTGCACG	0.152 ± 0.033
AAGCCAAT	-0.162 ± 0.051
AGTGTTGA	0.395 ± 0.022
CCCACTCC	-0.0608 ± 0.036
AACTTGTC	0.34353 ± 0.00012
AGAGTGTC	0.385 ± 0.0076
ACGAATGG	0.0417 ± 0.027
CTTGACAC	0.43 ± 0.023
AAAGGTGC	0.422 ± 0.015

Sequence	PBM E-score of 8-mer
GGAGGTCA	0.0158 ± 0.0067
CCTTGTTA	0.126 ± 0.011
CACACTTC	0.445 ± 0.005
ATCGTCAT	-0.0319 ± 0.033
GTTGACAA	0.3821 ± 0.0035
AACACACC	0.3 ± 0.019
AACGCCTA	0.279 ± 0.034
AAAAGGTC	-0.0764 ± 0.033
ATGTGAGG	0.215 ± 0.026
TACCTACA	-0.2971 ± 0.00036
CACGGGTC	0.0871 ± 0.051
TGCGAAAA	0.391 ± 0.03
CCGCGCGA	0.226 ± 0.0095
GCCACCAC	0.122 ± 0.08
GTCGCCAC	0.326 ± 0.0074
GAAATTAA	-0.113 ± 0.044
CACCTATG	0.429 ± 0.011
GACCTGCC	0.148 ± 0.0062
CGAGTTAG	-0.0558 ± 0.052
TCCTTAGA	-0.289 ± 0.043
ACCTATTG	0.129 ± 0.034
GACACATC	0.372 ± 0.0069
CTAGGTCA	0.00648 ± 0.021
AGACCTTC	-0.269 ± 0.022
AGTACTCC	-0.28 ± 0.033

Sequence	PBM E-score of 8-mer
AGGTTAAG	-0.186 ± 0.083
CGTAGGCC	-0.213 ± 0.033
GTGTGATA	0.46 ± 0.006
GTGATTGA	0.125 ± 0.042
AGTTGTCG	0.309 ± 0.0099
CTGTGTCA	0.216 ± 0.027
CGTGCTAG	0.287 ± 0.027
ACGCATTC	0.0134 ± 0.0026
ATGGAGGA	-0.217 ± 0.015
CTGTGCTA	0.0225 ± 0.0027
ATCGAACA	-0.0797 ± 0.051
GGAGGCTA	-0.209 ± 0.016
GGATTAAC	0.0329 ± 0.085
ACGCGTTC	0.138 ± 0.014
GTAGTCTA	-0.207 ± 0.03
CGTGCCAA	0.324 ± 0.0048
GCACACTA	0.102 ± 0.027
ATCGTTGA	-0.173 ± 0.031
AGATGTTC	0.0612 ± 0.07
GCGCGAAC	0.411 ± 0.017
ACTCTTAG	-0.0903 ± 0.065
AGTTAGGG	-0.128 ± 0.021
GAAGGTAC	-0.214 ± 0.046
ATTGACAC	0.412 ± 0.0065
ATAGGTAC	-0.105 ± 0.041
